Data on 40 sequences can be found in paper PMC7862700, “An all-to-all approach to the identification of sequence-specific readers for epigenetic DNA modifications on cytosine”.

One experiment concerns the target T1, ERF (Homo sapiens, UniProt P50548 1-548).
T1 sequence: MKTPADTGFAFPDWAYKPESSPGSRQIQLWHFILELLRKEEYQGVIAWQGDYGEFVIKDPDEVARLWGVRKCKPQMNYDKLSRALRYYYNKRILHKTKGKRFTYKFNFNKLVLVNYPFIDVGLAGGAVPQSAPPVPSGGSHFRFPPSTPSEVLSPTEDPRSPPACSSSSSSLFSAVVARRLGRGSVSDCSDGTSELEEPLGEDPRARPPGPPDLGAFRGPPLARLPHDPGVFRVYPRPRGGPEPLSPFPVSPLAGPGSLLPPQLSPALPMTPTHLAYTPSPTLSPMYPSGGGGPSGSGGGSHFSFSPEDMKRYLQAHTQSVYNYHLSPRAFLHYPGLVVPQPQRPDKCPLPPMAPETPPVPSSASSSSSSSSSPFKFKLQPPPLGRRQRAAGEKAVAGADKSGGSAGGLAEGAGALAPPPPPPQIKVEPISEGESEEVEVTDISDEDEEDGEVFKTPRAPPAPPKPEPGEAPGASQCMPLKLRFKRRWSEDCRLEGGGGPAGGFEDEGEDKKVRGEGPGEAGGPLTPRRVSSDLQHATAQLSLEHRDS
Nature of the experiment: DAPPL (digital affinity profiling via proximity ligation, sequencing); 10 mM Tris-HCl pH 7.5, 50 mM NaCl, 1 mM DTT, 4% glycerol, room temperature, 30 min; GST-TFs on glutathione beads, 16-mer random dsDNA library, 0.1% formaldehyde crosslink after washing; high values mean tight binding. As to conditions: protein: recombinant; tags: N-terminal GST; dsDNA, one strand shown. An outline of the steps: (§1)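 Binding signal is each hexamer's read frequency for a factor divided by its frequency in the tag-only sample. The factors were GST-fused human transcription factors from yeast, captured on glutathione beads, DNA-barcoded and pooled with that sample. Pools were incubated with 200 nmole of a random double-stranded 16-mer DNA library in Tris/NaCl/DTT/glycerol buffer at room temperature for 30 min, then washed, crosslinked with 0.1% formaldehyde, proximity-ligated with BsaI/T4 ligase (1 h, 37 °C), PCR-amplified and sequenced on an Illumina NextSeq500.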
In the case of CAAACT, the binding signal was 1.23 fold enrichment (6-mer frequency, TF over GST control).
On the same count and under the same terms, for ACGGCC the value was 1.02 fold enrichment (6-mer frequency, TF over GST control); for CATTTC, 1.72 fold enrichment (6-mer frequency, TF over GST control); for CGTTAT, 1.17 fold enrichment (6-mer frequency, TF over GST control).
On the same count and under the same terms, the figure for ATATGT is 1.25 fold enrichment (6-mer frequency, TF over GST control); for GAAACG it is 1.27 fold enrichment (6-mer frequency, TF over GST control); for ATGATT it is 1.18 fold enrichment (6-mer frequency, TF over GST control).
The same measure, in the same setting: the figure for CTGCCC is 1.16 fold enrichment (6-mer frequency, TF over GST control).
As to TCCGGG, the binding signal was 1.38 fold enrichment (6-mer frequency, TF over GST control).
The same measure, in the same setting: the figure for CCCCCA is 1.06 fold enrichment (6-mer frequency, TF over GST control); for ATAGTT it is 1.23 fold enrichment (6-mer frequency, TF over GST control); for ATGTAC it is 1.19 fold enrichment (6-mer frequency, TF over GST control).
Take ATGGGT: the binding signal was 1.36 fold enrichment (6-mer frequency, TF over GST control).
Regarding CCGAGC, the binding signal is 1.17 fold enrichment (6-mer frequency, TF over GST control).
Still for that read-out and setting: the figure for CCCTTG is 1.24 fold enrichment (6-mer frequency, TF over GST control); for TTGCTA it is 1.37 fold enrichment (6-mer frequency, TF over GST control).
On the same count and under the same terms, the figure for CACAAC is 1.36 fold enrichment (6-mer frequency, TF over GST control); for GATTTG it is 1.12 fold enrichment (6-mer frequency, TF over GST control); for GAAACA it is 1.34 fold enrichment (6-mer frequency, TF over GST control).
For the sequence GGATGC, the binding signal was 1.13 fold enrichment (6-mer frequency, TF over GST control).
On the same count and under the same terms, the figure for CAGGAA is 1.42 fold enrichment (6-mer frequency, TF over GST control).
On the same count and under the same terms, for CCCATC the value was 1.25 fold enrichment (6-mer frequency, TF over GST control).
Still for that read-out and setting: for ACCCAC the value was 1.2 fold enrichment (6-mer frequency, TF over GST control); for CCTTAT, 1.41 fold enrichment (6-mer frequency, TF over GST control).
With CTTCTA, the binding signal was 1.5 fold enrichment (6-mer frequency, TF over GST control).
For the sequence GACCTG, the binding signal is 1.13 fold enrichment (6-mer frequency, TF over GST control).
Still for that read-out and setting: the figure for TCCCCG is 1.21 fold enrichment (6-mer frequency, TF over GST control); for AAGCAG it is 1 fold enrichment (6-mer frequency, TF over GST control).
As for ATACTA, the binding signal was 1.09 fold enrichment (6-mer frequency, TF over GST control).
On to TGGTAC, for which the binding signal was 1.11 fold enrichment (6-mer frequency, TF over GST control).
The same measure, in the same setting: for TAAATA the value was 1.21 fold enrichment (6-mer frequency, TF over GST control); for TAAACC, 1.28 fold enrichment (6-mer frequency, TF over GST control); for AAAAGG, 1.08 fold enrichment (6-mer frequency, TF over GST control).
On the same count and under the same terms, for ATTACT the value was 1.37 fold enrichment (6-mer frequency, TF over GST control); for GATGCG, 1.17 fold enrichment (6-mer frequency, TF over GST control); for TAGGCT, 1.37 fold enrichment (6-mer frequency, TF over GST control).
The same measure, in the same setting: the figure for ATATTT is 1.55 fold enrichment (6-mer frequency, TF over GST control).
For TTTGGC, the binding signal was 1.29 fold enrichment (6-mer frequency, TF over GST control).
The same measure, in the same setting: for TACGTC the value was 1.08 fold enrichment (6-mer frequency, TF over GST control); for TATACC, 1.27 fold enrichment (6-mer frequency, TF over GST control).

The target in the next experiment is T2, ETV3L (Homo sapiens, UniProt Q6ZN32 1-361).
T2 sequence: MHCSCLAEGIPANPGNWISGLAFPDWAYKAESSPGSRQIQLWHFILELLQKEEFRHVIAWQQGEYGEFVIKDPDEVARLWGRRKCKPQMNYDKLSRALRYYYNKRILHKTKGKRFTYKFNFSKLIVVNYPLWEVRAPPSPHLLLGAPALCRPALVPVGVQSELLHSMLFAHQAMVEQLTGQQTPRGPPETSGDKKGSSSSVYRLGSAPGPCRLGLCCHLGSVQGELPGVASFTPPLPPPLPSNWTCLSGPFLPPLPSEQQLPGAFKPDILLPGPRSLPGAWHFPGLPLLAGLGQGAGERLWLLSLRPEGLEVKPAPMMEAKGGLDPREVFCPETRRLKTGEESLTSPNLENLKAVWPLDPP
The description is as above. To be noted: protein: recombinant; tags: N-terminal GST; dsDNA, one strand shown. The method in brief: as §1
On to CAAACT, for which the binding signal was 1.14 fold enrichment (6-mer frequency, TF over GST control).
The same measure, in the same setting: for ACGGCC the value was 1.13 fold enrichment (6-mer frequency, TF over GST control); for CATTTC, 1.81 fold enrichment (6-mer frequency, TF over GST control); for CGTTAT, 1.2 fold enrichment (6-mer frequency, TF over GST control).
With ATATGT, the binding signal is 1.17 fold enrichment (6-mer frequency, TF over GST control).
Consider GAAACG, for which the binding signal is 1.18 fold enrichment (6-mer frequency, TF over GST control).
As for ATGATT, the binding signal was 1.24 fold enrichment (6-mer frequency, TF over GST control).
Still for that read-out and setting: for CTGCCC the value was 1.22 fold enrichment (6-mer frequency, TF over GST control); for TCCGGG, 1.4 fold enrichment (6-mer frequency, TF over GST control); for CCCCCA, 1.21 fold enrichment (6-mer frequency, TF over GST control).
On the same count and under the same terms, for ATAGTT the value was 1.27 fold enrichment (6-mer frequency, TF over GST control).
Still for that read-out and setting: the figure for ATGTAC is 1.32 fold enrichment (6-mer frequency, TF over GST control); for ATGGGT it is 1.27 fold enrichment (6-mer frequency, TF over GST control); for CCGAGC it is 1.1 fold enrichment (6-mer frequency, TF over GST control).
CCCTTG: the binding signal is 1.08 fold enrichment (6-mer frequency, TF over GST control).
As for TTGCTA, the binding signal is 1.35 fold enrichment (6-mer frequency, TF over GST control).
On the same count and under the same terms, the figure for CACAAC is 1.29 fold enrichment (6-mer frequency, TF over GST control).
Still for that read-out and setting: for GATTTG the value was 1.18 fold enrichment (6-mer frequency, TF over GST control); for GAAACA, 1.4 fold enrichment (6-mer frequency, TF over GST control).
Same read-out and setting: for GGATGC the value was 1.19 fold enrichment (6-mer frequency, TF over GST control).
Consider CAGGAA, for which the binding signal is 1.53 fold enrichment (6-mer frequency, TF over GST control).
Take CCCATC: the binding signal is 1.15 fold enrichment (6-mer frequency, TF over GST control).
As to ACCCAC, the binding signal was 1.02 fold enrichment (6-mer frequency, TF over GST control).
On to CCTTAT, for which the binding signal is 1.46 fold enrichment (6-mer frequency, TF over GST control).
Same read-out and setting: the figure for CTTCTA is 1.35 fold enrichment (6-mer frequency, TF over GST control).
Still for that read-out and setting: the figure for GACCTG is 1.33 fold enrichment (6-mer frequency, TF over GST control); for TCCCCG it is 1.17 fold enrichment (6-mer frequency, TF over GST control).
On the same count and under the same terms, for AAGCAG the value was 1.04 fold enrichment (6-mer frequency, TF over GST control).
For the sequence ATACTA, the binding signal is 1.2 fold enrichment (6-mer frequency, TF over GST control).
On the same count and under the same terms, for TGGTAC the value was 1.21 fold enrichment (6-mer frequency, TF over GST control); for TAAATA, 1.27 fold enrichment (6-mer frequency, TF over GST control).
On the same count and under the same terms, for TAAACC the value was 1.26 fold enrichment (6-mer frequency, TF over GST control); for AAAAGG, 1.1 fold enrichment (6-mer frequency, TF over GST control); for ATTACT, 1.23 fold enrichment (6-mer frequency, TF over GST control).
Still for that read-out and setting: for GATGCG the value was 1.25 fold enrichment (6-mer frequency, TF over GST control).
On to TAGGCT, for which the binding signal was 1.16 fold enrichment (6-mer frequency, TF over GST control).
The same measure, in the same setting: the figure for ATATTT is 1.4 fold enrichment (6-mer frequency, TF over GST control); for TTTGGC it is 1.23 fold enrichment (6-mer frequency, TF over GST control).
Same read-out and setting: for TACGTC the value was 1.27 fold enrichment (6-mer frequency, TF over GST control); for TATACC, 1.15 fold enrichment (6-mer frequency, TF over GST control).

The target in the next experiment is T3, ETS2 (Homo sapiens, UniProt P15036 1-469).
T3 sequence: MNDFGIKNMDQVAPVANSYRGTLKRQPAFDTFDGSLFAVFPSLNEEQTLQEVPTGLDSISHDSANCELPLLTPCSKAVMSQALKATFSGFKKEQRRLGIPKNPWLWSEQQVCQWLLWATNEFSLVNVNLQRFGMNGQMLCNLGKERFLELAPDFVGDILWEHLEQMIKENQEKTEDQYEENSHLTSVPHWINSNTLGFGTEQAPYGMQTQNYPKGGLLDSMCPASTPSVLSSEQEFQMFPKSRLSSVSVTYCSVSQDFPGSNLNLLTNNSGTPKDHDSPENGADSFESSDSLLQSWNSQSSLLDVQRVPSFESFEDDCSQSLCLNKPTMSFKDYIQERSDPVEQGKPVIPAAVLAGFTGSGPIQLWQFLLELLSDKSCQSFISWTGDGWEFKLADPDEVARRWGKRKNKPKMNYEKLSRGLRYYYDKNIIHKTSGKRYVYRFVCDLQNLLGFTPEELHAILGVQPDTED
Described as above. To be noted: protein: recombinant; tags: N-terminal GST; dsDNA, one strand shown. The method in brief:
as §1
In the case of CAAACT, the binding signal was 1.21 fold enrichment (6-mer frequency, TF over GST control).
The same measure, in the same setting: the figure for ACGGCC is 1.1 fold enrichment (6-mer frequency, TF over GST control); for CATTTC it is 1.87 fold enrichment (6-mer frequency, TF over GST control).
As for CGTTAT, the binding signal was 1.15 fold enrichment (6-mer frequency, TF over GST control).
Regarding ATATGT, the binding signal is 1.19 fold enrichment (6-mer frequency, TF over GST control).
In the case of GAAACG, the binding signal was 1.17 fold enrichment (6-mer frequency, TF over GST control).
Still for that read-out and setting: for ATGATT the value was 1.18 fold enrichment (6-mer frequency, TF over GST control); for CTGCCC, 1.21 fold enrichment (6-mer frequency, TF over GST control); for TCCGGG, 1.67 fold enrichment (6-mer frequency, TF over GST control).
Still for that read-out and setting: for CCCCCA the value was 1.19 fold enrichment (6-mer frequency, TF over GST control).
The same measure, in the same setting: for ATAGTT the value was 1.18 fold enrichment (6-mer frequency, TF over GST control).
In the case of ATGTAC, the binding signal is 1.42 fold enrichment (6-mer frequency, TF over GST control).
On the same count and under the same terms, for ATGGGT the value was 1.37 fold enrichment (6-mer frequency, TF over GST control).
Still for that read-out and setting: for CCGAGC the value was 1.17 fold enrichment (6-mer frequency, TF over GST control).
On the same count and under the same terms, for CCCTTG the value was 1.16 fold enrichment (6-mer frequency, TF over GST control); for TTGCTA, 1.33 fold enrichment (6-mer frequency, TF over GST control).
For CACAAC, the binding signal is 1.25 fold enrichment (6-mer frequency, TF over GST control).
Still for that read-out and setting: the figure for GATTTG is 1.14 fold enrichment (6-mer frequency, TF over GST control).
On the same count and under the same terms, for GAAACA the value was 1.34 fold enrichment (6-mer frequency, TF over GST control); for GGATGC, 1.2 fold enrichment (6-mer frequency, TF over GST control).
